# Test results: PubChem BioAssay (NCATS)
# A number with no mark means an inactive call. Inconclusive results are not listed. A call without a number means that no potency is given here. Calls of active or inactive are those of the source. The call rests on the fitted dose curve; in most records, active means well fitted curve in the direction sought with a large enough effect; inconclusive means small, poorly fitted or top-dose-only effect, or another doubt; inactive means no such curve, though single readings can be large; an effect the other way counts as inactive or inconclusive.
# Assays:
# [1] = system: Nanoluciferase (engineered Oplophorus gracilirostris luciferase); test: Primary Nanoluciferase (NLuc) qHTS assay for identification of artifact compounds. (AID 1845222);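 further: NLuc secreted into diluted conditioned medium of S16 cells; series mostly up to about 54 µM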
# In short: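 NLuc from S16 cell medium (1:55) plus test compounds, 15 min, room temperature. Luminescence after Nano-Glo (1:100) addition, 5 min.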
# [2] = Primary redox qHTS assay for identification of artifact compounds. (AID 1845223)
# In short: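 Redox-cycling detection via DTT (250 uM final) oxidation coupled to Amplex Red (25 uM)/HRP (250 mU/mL) in HBSS. 15 min preincubation plus 30 min after DTT, room temperature. Ex/Em 525/598 nm; 4-parameter Hill fit against DMSO and 10 uM DA3003.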
smiles,measurement,setting,value
Cc1ccccc1-c1cc(N2CCN(C)CC2)ncc1N(C)C(=O)C(C)(C)c1cc(C(F)(F)F)cc(C(F)(F)F)c1,Potency,[1],inactive
same,Potency,[2],inactive
C[C@H]1CCN2C[C@]34C[C@@]5(C(=O)Nc6c5ccc5c6OC=CC(C)(C)O5)C(C)(C)C3C[C@]12C(=O)N4C (some centres not stated),Potency,[1],inactive
same,Potency,[2],inactive
Cc1occc1C(=O)n1ccnc1,Potency,[1],inactive
same,Potency,[2],inactive
Nc1ccc(-n2nc(C(F)(F)F)cc2C(F)(F)F)cc1,Potency,[1],inactive
same,Potency,[2],inactive
O=C(OCC1=CC(Cl)C(O)C(OC(=O)c2ccccc2)C1O)c1ccccc1 (configuration not stated),Potency,[1],inactive
same,Potency,[2],inactive
COc1cc2c(cc1O)C(c1ccc(O)cc1)C(C)C(C)C2 (configuration not stated),Potency,[1],inactive
same,Potency,[2],inactive
N#Cc1cccc(-c2c[nH]c3ncnc(N4CCOCC4)c23)c1,Potency,[1],inactive
same,Potency,[2],inactive
O=C(O[C@@H]1O[C@H](CO)[C@@H](O)[C@H](O)[C@H]1O)c1ccccc1,Potency,[1],inactive
same,Potency,[2],inactive
CC(=O)OC12CC(C)C(O)C1/C=C(/COC1OC(CO)C(O)C(O)C1O)CCC1C(/C=C(\C)C2=O)C1(C)C (configuration not stated),Potency,[1],inactive
same,Potency,[2],inactive
O=C(Nc1ccccc1)Nc1ccc(-c2ccc(C(=O)C3CCCC3C(=O)O)cc2)cc1 (configuration not stated),Potency,[1],inactive
same,Potency,[2],inactive
C/C=C1/[C@H](O[C@@H]2O[C@H](CO)[C@@H](O)[C@H](O)[C@H]2O)OC=C(C(=O)OC)[C@H]1CC(=O)OCCc1ccc(O)c(O)c1,Potency,[1],inactive
same,Potency,[2],inactive
CC1=C[C@H]2[C@@H](CC1=O)[C@H](C)C[C@H](O)[C@H]2C(C)C,Potency,[1],inactive
same,Potency,[2],inactive
CC(C)Oc1ccc(-c2nc(-c3cccc4c3CCC4NCCC(=O)O)no2)cc1C#N (configuration not stated),Potency,[1],inactive
same,Potency,[2],inactive
O=C(Nc1cc(-c2ccccc2)nn1-c1ccccc1F)c1ccc([N+](=O)[O-])cc1,Potency,[1],inactive
same,Potency,[2],inactive
CC[C@H](NC(=O)c1c(O)c(-c2ccccc2)nc2ccccc12)c1ccccc1,Potency,[1],inactive
same,Potency,[2],inactive
CNc1nc(Cc2ccccc2)nc2c1CCNC[C@@H]2C,Potency,[1],inactive
same,Potency,[2],inactive
CC1(C(=O)O)CCCC2(C)C3CCC4CC3(CCC12)CC4(O)CO (configuration not stated),Potency,[1],inactive
same,Potency,[2],inactive
C=C1C(OC(C)=O)[C@@]23CCC4[C@](C)(C(=O)O)CCC[C@@]4(C)[C@]2(O)CC[C@H]1C3 (some centres not stated),Potency,[1],inactive
same,Potency,[2],inactive
CC1(C)CCC2(C(=O)O)CCC3(C)C(=CCC4C5(C)CCC(O)C(C)(CO)C5C(O)CC43C)C2C1 (configuration not stated),Potency,[1],inactive
same,Potency,[2],inactive
O=C1C(Cl)=C(N2CCOCC2)C(=O)N1c1ccc(Cl)c(Cl)c1,Potency,[1],inactive
same,Potency,[2],inactive
O=C(O)c1ccnc(-c2cc(C(=O)NCCc3ccccc3)ccn2)c1,Potency,[1],inactive
same,Potency,[2],inactive
COc1ccc(C2COc3cc(O)ccc3C2)c(O)c1OC (configuration not stated),Potency,[1],inactive
same,Potency,[2],inactive
COC(=O)C1(C)CCCC2(C)c3ccc(C(C)C)cc3C(O)C(O)C12 (configuration not stated),Potency,[1],inactive
same,Potency,[2],inactive
CC(=O)[C@@H]1C[C@H](C(C)(C)O[C@@H]2O[C@H](CO)[C@@H](O)[C@H](O)[C@H]2O)CC[C@@]2(CO)OC(=O)C[C@@H]12,Potency,[1],inactive
same,Potency,[2],inactive
CC(=O)OC1(C)CC(O)C2(O)C=COC(OC3OC(CO)C(O)C(O)C3O)C12 (configuration not stated),Potency,[1],inactive
same,Potency,[2],inactive
C=C(C)[C@@]1(O)C[C@@]2(C)C(=CC1=O)CC[C@@H](O)[C@@H]2C,Potency,[1],inactive
same,Potency,[2],inactive
CC(=O)OCC1=C[C@@H]2OC(=O)C3=CO[C@@H](O[C@@H]4O[C@H](CO)[C@@H](O)[C@H](O)[C@H]4O)[C@H]1[C@@H]32,Potency,[1],inactive
same,Potency,[2],inactive
C/C=C(/C)C(=O)OC1C(OC(C)=O)C23C(O)OC4(CCC5C6(C)CCC(OC7OC(C(=O)O)C(O)C(OC8OC(CO)C(O)C(O)C8OC8OC(C)C(O)C(O)C8OC8OCC(O)C(O)C8O)C7OC7OC(CO)C(O)C(O)C7O)C(C)(C)C6CCC5(C)C4(C)CC2OC(C)=O)C3CC1(C)C (configuration not stated),"activity, negative = inhibition",[1],0.798% [at 11.6 µM]
same,redox activity (% of DA3003),[2],6.91% [at 11.5 µM]
COc1ccc(/C=C/C(=O)O[C@@H]2[C@@H](O[C@@H]3O[C@H](CO)[C@@H](O)[C@H](O)[C@H]3O)[C@@H](O)[C@H](O[C@H]3C4C=CO[C@@H](O[C@@H]5O[C@H](CO)[C@@H](O)[C@H](O)[C@H]5O)C4[C@@]4(CO)O[C@@H]34)O[C@H]2C)cc1 (some centres not stated),"activity, negative = inhibition",[1],1.1% [at 11.6 µM]
same,redox activity (% of DA3003),[2],9.47% [at 11.5 µM]
CC1(C)CC[C@]2(C(=O)O[C@@H]3O[C@H](CO)[C@@H](O)[C@H](O)[C@H]3O)CC[C@]3(C)C(=CCC4[C@@]5(C)C[C@H](O)[C@H](O[C@@H]6O[C@H](C(=O)O)[C@@H](O)[C@H](O)[C@H]6O)[C@@](C)(CO)C5CC[C@]43C)C2C1 (some centres not stated),"activity, negative = inhibition",[1],1.06% [at 11.6 µM]
same,redox activity (% of DA3003),[2],-11.2% [at 11.5 µM]
CC1CC(O)/C=C/C(O)/C=C\C(=O)O1 (configuration not stated),Potency,[1],inactive
same,Potency,[2],inactive
COc1cc(C(C)=O)ccc1O[C@@H]1O[C@H](CO)[C@@H](O)[C@H](O)[C@H]1O,Potency,[1],inactive
same,Potency,[2],inactive
CC(NC(=O)c1ccccc1N)C(=O)O (configuration not stated),Potency,[1],inactive
same,Potency,[2],inactive
CSC(=O)OCC1=C[C@@H]2OC(=O)C3=CO[C@@H](O[C@@H]4O[C@H](CO)[C@@H](O)[C@H](O)[C@H]4O)[C@H]1[C@@H]32,Potency,[1],inactive
same,Potency,[2],inactive
CC(=O)OCC1OC(O[C@H]2CC[C@@]3(C)C(CC[C@]4(C)C3CC=C3[C@@H]5CC(C)(C)CC[C@]5(C(=O)O)CC[C@]34C)[C@]2(C)CO)C(O)C(O)C1OC1OC(C)C(O)C(OC2OCC(O)C(O)C2O)C1O (some centres not stated),"activity, negative = inhibition",[1],3.41% [at 11.6 µM]
same,redox activity (% of DA3003),[2],-4.45% [at 11.5 µM]
OCC1=C[C@@H](O)[C@@H]2C=CO[C@@H](O[C@@H]3O[C@H](CO)[C@@H](O)[C@H](O)[C@H]3O)[C@H]12,Potency,[1],inactive
same,Potency,[2],inactive
CO[C@@H]1[C@]2(O)C(=O)N3/C=C\C(C)(C)c4[nH]c5ccccc5c4/C=C\3C(=O)N2[C@]23[C@H](CO)C(C)(C)N2c2ccccc2[C@]13O,Potency,[1],inactive
same,Potency,[2],inactive
COc1c(C)c(OCC(O)C(C)(C)O)cc2c1CNC2=O (configuration not stated),Potency,[1],inactive
same,Potency,[2],inactive
CC(=O)NCC1CN(c2ccc(-c3ccc(CNCc4cn[nH]n4)cc3)c(F)c2)C(=O)O1 (configuration not stated),Potency,[1],inactive
same,Potency,[2],inactive
CC1(C)CC[C@]2(C(=O)O)CC[C@]3(C)C(=CCC4[C@@]5(C)CC[C@H](O)C(C)(C)C5CC[C@]43C)C2C1 (some centres not stated),Potency,[1],inactive
same,Potency,[2],inactive
CC1(C)CC[C@]2(C(=O)O[C@@H]3O[C@H](CO)[C@@H](O)[C@H](O)[C@H]3O)CC[C@]3(C)C(=CCC4[C@@]5(C)C[C@@H](O)[C@H](O)[C@@](C)(CO)C5[C@H](O)C[C@]43C)C2[C@@H]1O (some centres not stated),Potency,[1],inactive
same,Potency,[2],inactive
COc1cc(/C=C/CO[C@@H]2O[C@H](CO)[C@@H](O)[C@H](O)[C@H]2O)cc(OC)c1O[C@@H]1O[C@H](CO)[C@@H](O)[C@H](O)[C@H]1O,Potency,[1],inactive
same,Potency,[2],inactive
CC(=O)OC/C(=C/C(=O)O)CC[C@@H]1C(C)=CC(=O)[C@@H]2C(C)(C)CCC[C@@]12C,Potency,[1],inactive
same,Potency,[2],inactive
COC(=O)[C@H](Cc1cccc(C(=N)N)c1)[C@@H](C)NC(=O)c1ccc(-c2cc[n+]([O-])cc2)cc1,Potency,[2],inactive
C/C(=C\C(=O)C(C)C1CCC2C3=C(CCC21C)C1(C)CCC(=O)C(C)(C)C1(O)CC3)C(C)(C)O (configuration not stated),Potency,[2],inactive
COc1cc(/C=C/C(=O)OC[C@H]2O[C@@H](OC3CC(C)=C(C(=O)O)C(C)(C)C3)[C@H](O)[C@@H](O)[C@@H]2O)cc(OC)c1O (some centres not stated),Potency,[1],inactive
same,Potency,[2],inactive
CCC(C)(C)C1CCc2c(sc(NC(=O)c3ccc(Br)cc3)c2C#N)C1 (configuration not stated),Potency,[1],inactive
same,Potency,[2],inactive
COC(=O)C1=CO[C@@H](O[C@@H]2O[C@H](CO)[C@@H](O)[C@H](O)[C@H]2O)[C@@H]2[C@@H](C)[C@@H](O)C(O)[C@H]12 (some centres not stated),Potency,[1],inactive
same,Potency,[2],inactive
COc1cc(Nc2nc3c(s2)CCCC3c2ccccc2)ccc1-n1cnc(C)c1 (configuration not stated),"activity, negative = inhibition",[1],4.88% [at 11.6 µM]
same,redox activity (% of DA3003),[2],-0.384% [at 11.5 µM]
CC(C)C(NC(=O)c1ccc(O)cc1)C(=O)N1CCCC1C(=O)Nc1c(O)cccc1C(=O)O (configuration not stated),Potency,[1],inactive
same,Potency,[2],inactive
COC1OC(OC)C(O)(CCC2(C)C(C)CCC3(C)C2CC(O)C(O)C32CO2)C1O (configuration not stated),Potency,[1],inactive
same,Potency,[2],inactive
CC(C)=CCC[C@](C)(O[C@@H]1O[C@H](CO[C@@H]2O[C@@H](CO)[C@H](O)[C@H]2O[C@@H]2OC[C@@H](O)[C@H](O)[C@H]2O)[C@@H](O)[C@H](O)[C@H]1O)[C@H]1CC[C@]2(C)[C@@H]1[C@H](O)CC1[C@@]3(C)CC[C@H](O[C@@H]4O[C@H](CO)[C@@H](O)[C@H](O)[C@H]4O[C@@H]4O[C@H](CO)[C@@H](O)[C@H](O)[C@H]4O)C(C)(C)C3CC[C@]12C (some centres not stated),"activity, negative = inhibition",[1],0% [at 11.6 µM]
same,redox activity (% of DA3003),[2],-2.65% [at 11.5 µM]
CC(=O)O[C@@H]1C(=O)C(C)=C(CCC(C)CC(=O)O)[C@@]2(C)CCCC(C)(C)C12 (some centres not stated),Potency,[1],inactive
same,Potency,[2],inactive
Cc1[nH]c2ccccc2c1CC(=O)N[C@@H](Cc1ccccc1)C(=O)N(C)c1ccccc1,Potency,[1],inactive
same,Potency,[2],inactive
CC(O)C(O)/C=C/C=C/C(=O)O[C@@H]1C=C(C(=O)O)[C@](O)(CO)[C@@]2(C)CCCC(C)(C)[C@H]12 (some centres not stated),Potency,[1],inactive
same,Potency,[2],inactive
CC(C)CC(=O)OC[C@@]1(O)C[C@@]23CC[C@H]4[C@@](C)(CCC[C@@]4(C)C(=O)O)[C@@H]2CC[C@@H]1C3,Potency,[1],inactive
same,Potency,[2],inactive
C[C@@H]1O[C@@H](OC2C(CO)OC(OCC3OC(OC(=O)[C@]45CCC(C)(C)CC4C4=CCC6[C@@]7(C)CC[C@@H](O)[C@](C)(C(=O)O)C7CC[C@@]6(C)[C@]4(C)CC5)C(O)C(O)C3O)C(O)C2O)[C@H](O)[C@H](O)[C@H]1O (some centres not stated),"activity, negative = inhibition",[1],3.23% [at 11.6 µM]
same,redox activity (% of DA3003),[2],10.6% [at 11.5 µM]
